Values joined by “and” are separate entries in the source; they are usually repeats but may differ in a detail not shown here. Equal values may be shown once. Where a name gives a salt, the structure may show the parent alone.
Legend:
Assay in all cases: cell viability relative to vehicle control; higher = less cytotoxic
Conditions in all cases: 10 µM
[1] = system: K562
Method in brief: (§1)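 Each screen used CRISPR-edited mutant and wild-type clones from four leukaemia lines. Compounds were acoustically dispensed at a single 10 µM dose, and CellTiter-Glo luminescence was read after 48 h with the supernatant first removed. Viability was analysed in Genedata Screener and given as percent of the on-plate vehicle control.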

[2] = system: MARIMO
Method in brief: as §1

[3] = system: MOLM14
Method in brief: as §1

[4] = system: OCI-AML2
Method in brief: as §1

Structure (SMILES)	cell viability ([1]; SRSF2 genotype: SRSF2 P95H/wt)	cell viability ([1]; SRSF2 genotype: SRSF2 wt/wt)	cell viability ([2]; SRSF2 genotype: SRSF2 P95H/wt)	cell viability ([2]; SRSF2 genotype: SRSF2 wt/wt)	cell viability ([3]; SRSF2 genotype: SRSF2 P95H/wt)	cell viability ([3]; SRSF2 genotype: SRSF2 wt/wt)	cell viability ([4]; SRSF2 genotype: P95H/wt)	cell viability ([4]; SRSF2 genotype: wt/wt)
CC(C)(C)c1ccc(S(=O)(=O)NCc2ccc(C(=O)Nc3cccnc3)cc2)cc1	31.8% and 20.2%	26.6%	20.9%	32.5%	9.88%	1.9%	5.52%	5.41%
CC(C)[C@H](N)C(=O)OCC(CO)OCn1cnc2c(=O)nc(N)[nH]c21 (stereo partly drawn) [Valganciclovir Hydrochloride]	86.3% and 81.6%	83.1%	90.7%	84.8%	87.2%	88.3%	77%	89.2%
CCCc1ccc(OCC(=O)N(Cc2nc(-c3cccnc3)no2)C(C)C)cc1	87.5% and 91.9%	91.3%	81.5%	90.4%	85.6%	96%	77.4%	83.9%
COc1cc2c(cc1O)CC[C@@H]1[C@@H]2CC[C@]2(C)[C@@H](O)CC[C@@H]12 [2-Methoxyestradiol]	14% and 27.1%	29.9%	10.4%	10.9%	7.93%	2.27%	6.68%	13.6%
Cn1c(N2CCCCS2(=O)=O)nc(C(=O)NCc2ccc(F)cc2)c(O)c1=O	110%	113%	108%	115%	112%	111%	112%	102%
CCC(=O)O[C@H]1[C@H](O[C@@H]2[C@@H](C)[C@H](O[C@H]3C[C@@](C)(OC)[C@@H](O)[C@H](C)O3)[C@@H](C)C(=O)O[C@H](CC)[C@@](C)(O)[C@H](O)[C@@H](C)C(=O)[C@H](C)C[C@@]2(C)O)O[C@H](C)C[C@@H]1N(C)C [Erythromycin estolate]	92.3% and 89.5%	90.4%	92.3%	105%	96.4%	95.8%	77.5%	76.8%
CC(C(=O)O)c1ccc(C(=O)c2cccs2)cc1 (stereo not drawn) [Suprofen (Profenal)]	107% and 103%	93.2%	94.7%	110%	98.9%	99.9%	88.8%	94.2%
Cc1cc(C(C)(C)C)cc(C)c1CC1=NCCN1 [Xylometazoline HCl]	92.4% and 97.6%	99.5%	95.4%	105%	102%	103%	93.4%	99.7%
CC1(C)[C@@H](O[C@H]2O[C@H](C(=O)O)[C@@H](O)[C@H](O)[C@H]2O[C@@H]2O[C@H](C(=O)O)[C@@H](O)[C@H](O)[C@H]2O)CC[C@]2(C)[C@H]3C(=O)C=C4[C@@H]5C[C@@](C)(C(=O)O)CC[C@]5(C)CC[C@@]4(C)[C@]3(C)CC[C@@H]12 [Dipotassium glycyrrhizinate]	105% and 104%	102%	103%	112%	103%	103%	101%	105%
CC12CCC(CC1)C(C)(C)O2 [Eucalyptol]	104% and 102%	104%	101%	101%	104%	101%	102%	103%
O=S(=O)(O)c1ccc2cc(N=Nc3cc(S(=O)(=O)O)c4cccnc4c3O)ccc2c1	95.9% and 96.5%	89%	93.5%	107%	96.9%	95.2%	88.5%	94.5%
COc1ccccc1N1CCN(CCCNc2cc(=O)n(C)c(=O)n2C)CC1 [Urapidil hydrochloride]	102% and 95.6%	96.9%	97.8%	102%	99.6%	98%	96.8%	95.2%
CC1(C)[C@@H](O[C@H]2O[C@H](C(=O)O)[C@@H](O)[C@H](O)[C@H]2O[C@@H]2O[C@H](C(=O)O)[C@@H](O)[C@H](O)[C@H]2O)CC[C@]2(C)[C@H]3C(=O)C=C4[C@@H]5C[C@@](C)(C(=O)O)CC[C@]5(C)CC[C@@]4(C)[C@]3(C)CC[C@@H]12 [Diammonium Glycyrrhizinate]	98.9% and 104%	99.1%	101%	99.7%	100%	103%	101%	114%
COC(=O)CC[C@H](NC(=O)[C@H](CC(=O)OC)NC(=O)OCc1ccccc1)C(=O)N[C@H](C(=O)N[C@@H](CC(=O)OC)C(=O)CF)C(C)C	101% and 95.3%	93.7%	99.4%	104%	100%	97.3%	98.4%	103%
C[C@H]1COc2c(N3CCN(C)CC3)c(F)cc3c(=O)c(C(=O)O)cn1c23 [Levofloxacin hydrate]	93.5% and 91%	95.8%	94.3%	98.4%	97.2%	97.9%	93.3%	92.1%
OCCn1cc(-c2ccc3c(c2)CC/C3=N\O)c(-c2ccncc2)n1	110%	111%	85%	73%	89.8%	94%	94.4%	80.8%
CC(=O)N1CCN(c2ccc(NC(=O)Cc3cnc(-c4ccnc(F)c4)c(C)c3)nc2)CC1	88.7% and 84.8%	82.3%	85.7%	97.8%	80.4%	86.7%	91.1%	94.6%
Cc1ccc2c(c1)C(=O)C1(O)CCN(c3ccccc3)C1=N2 (single isomer, unassigned; (-)) [(-)-Blebbistatin]	93.5% and 92.5%	94%	88.4%	98.6%	61.3%	60.7%	80.5%	90.4%
CO[C@@H]1[C@@H](OC(N)=O)[C@@H](O)[C@H](Oc2ccc3c(O)c(NC(=O)c4ccc(O)c(CC=C(C)C)c4)c(=O)oc3c2C)OC1(C)C [Novobiocin sodium (Albamycin)]	103% and 87.6%	82.6%	91.6%	92.9%	93.6%	89.7%	91.4%	94.4%
CCCNC(=O)c1cn2ncnc(Nc3cc(C(=O)NC4CC4)ccc3C)c2c1C	90.9% and 95.7%	93.3%	99.5%	101%	91.8%	95.8%	91.3%	95.9%
CN1c2ccccc2C(=O)Nc2cnc(Nc3ccc(N4CCC(O)CC4)cc3)nc21	16.4% and 22.1%	15.7%	69.5%	83.9%	57.2%	39.6%	51%	49.3%

Structure (SMILES)	cell viability ([1]; SRSF2 genotype: SRSF2 P95H/wt)	cell viability ([1]; SRSF2 genotype: SRSF2 wt/wt)	cell viability ([2]; SRSF2 genotype: SRSF2 P95H/wt)	cell viability ([2]; SRSF2 genotype: SRSF2 wt/wt)	cell viability ([3]; SRSF2 genotype: SRSF2 P95H/wt)	cell viability ([3]; SRSF2 genotype: SRSF2 wt/wt)	cell viability ([4]; SRSF2 genotype: P95H/wt)	cell viability ([4]; SRSF2 genotype: wt/wt)
Cc1ccc(S(=O)(=O)c2ccc([N+](=O)[O-])o2)cc1	0.16% and 0.25%	0.18%	0.21%	0.25%	0.19%	0.2%	0.21%	0.26%
CC[C@H](NC(=O)[C@H](C)NC)C(=O)N1C[C@@H](O)C[C@H]1Cc1c(-c2[nH]c3cc(F)ccc3c2C[C@@H]2C[C@H](O)CN2C(=O)[C@H](CC)NC(=O)[C@H](C)NC)[nH]c2cc(F)ccc12	97.7% and 102%	99.4%	78.6%	93.4%	61.6%	65.4%	103%	107%
Cc1cc2c(C(N)=O)cccc2n1-c1nc2c(c(NCc3ccccc3)n1)COCC2	0.8% and 0.75%	0.74%	0.6%	1.05%	0.36%	0.42%	0.35%	0.49%
O=c1cc(N2CCOCC2)oc2c1ccc1ccccc12	96.7% and 102%	99.6%	93.3%	102%	89.2%	96.7%	87.6%	96.7%
O=c1c(-c2ccc(O)cc2)coc2c([C@@H]3O[C@H](CO)[C@@H](O)[C@H](O)[C@H]3O)c(O)ccc12 [Puerarin (Kakonein)]	109% and 101%	97.2%	98.6%	101%	102%	102%	96.4%	102%
Nc1ncn([C@H]2C[C@H](O)[C@@H](CO)O2)c(=O)n1 [Decitabine]	77.9% and 88.9%	80.9%	69.5%	73.8%	47.4%	39.7%	54.4%	58.2%
Cc1cc(C2CCCCC2)n(O)c(=O)c1 [Ciclopirox (Penlac)]	54.8% and 52%	42.2%	14.8%	21.8%	7.11%	2.18%	15.5%	16.3%
CC(C)Cc1ccc(C(C)C(=O)O)cc1 (stereo not drawn) [Ibuprofen (Advil)]	99.3% and 98.5%	92.9%	95.1%	100%	100%	101%	87.7%	101%
O=C1CCc2c(ccc3ccccc23)O1 [Splitomicin]	105% and 97%	95.4%	103%	107%	98.7%	99.5%	96.9%	102%
CCOc1cc(N2CCC(O)CC2)ccc1Nc1ncc2c(n1)N(C)c1ccccc1C(=O)N2C	91% and 89.7%	88%	73%	59.6%	62.4%	55.3%	58.3%	67.9%
C=CC(=O)Nc1cccc(Nc2nc(Nc3ccc(OCCOC)cc3)ncc2F)c1	66.8% and 79.5%	73.4%	62.1%	60.4%	9.43%	6.93%	28.2%	31.8%
Nc1c2c(nc3ccccc13)CCCC2 [tacrine hydrochlorid]	101% and 110%	112%	100%	113%	103%	105%	122%	94.5%
Clc1ccc2c(c1)CCc1cccnc1C2=C1CCNCC1 [Desloratadine]	90.9% and 102%	93.2%	80.7%	83.5%	88.8%	94.3%	94.8%	81.9%
N[C@@H]1CN(c2c(F)cc3c(=O)c(C(=O)O)cn([C@@H]4C[C@@H]4F)c3c2Cl)CC12CC2 [Sitafloxacin hydrate]	103% and 104%	91.9%	104%	105%	105%	103%	102%	107%
COc1cc(/C=C/C(=O)OC[C@H]2O[C@H](O[C@]3(CO)O[C@H](CO)[C@@H](O)[C@@H]3OC(=O)/C=C/c3cc(OC)c(O)c(OC)c3)[C@H](O)[C@@H](O)[C@@H]2O)cc(OC)c1O [3,6'-Disinapoyl sucrose]	106% and 103%	101%	106%	109%	112%	105%	102%	105%
O=C(NC[C@H](O)CN1CCc2ccccc2C1)c1cc(NC2COC2)ncn1	95.9% and 92.8%	95.6%	87.6%	98.1%	88.8%	92.6%	76.3%	77.1%
CNC(=O)c1c(C)oc2cc(Oc3ncnc4cc(OC)c(OC)cc34)ccc12 [Fruquintinib]	101% and 96.7%	97.1%	98.6%	99.7%	95.8%	105%	84.3%	85.4%
CCn1cc(C(=O)O)c(=O)c2cc(F)c(N3CCNCC3)cc21 [Norfloxacin (Norxacin)]	91.3% and 98.8%	90.9%	88.7%	95.5%	90.5%	91.8%	97.4%	91.5%
Nc1ncnc2c1ncn2[C@@H]1O[C@H](CO)[C@@H](O)[C@@H]1O [Vidarabine (Vira-A)]	94.6% and 101%	97%	89.9%	93.4%	92.5%	96.1%	101%	102%
CN1CCN(C(=O)C=Cc2ccc([N+](=O)[O-])o2)CC1	43.9% and 54.3%	65.3%	65%	72.4%	40.7%	35.7%	24.7%	42.6%
